# Results filed as inconclusive are left out. Entries that show only a call come without a potency. The source made the active and inactive calls. Calls follow the shape of the dose curve; as a rule, active = well fitted inhibition curve with a large enough effect; inconclusive = small, poorly fitted or top-dose-only effect; inactive = no such curve, though single readings can be large or run the other way.
# System: Zika virus NS2B-NS3 protease (linked construct)
# Experiment: Primary screen NINDS Rhodamine qHTS for Zika virus inhibitors (AID 1347160); also: nearly all actives have a fitted effect of over 55% in size
# Conditions: purified NS2B-NS3 protease, Rhodamine110 substrate fluorescence; series mostly up to 57.1 µM
# In short: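 Aprotinin served as in-plate control. Conditions: 25 nM linked NS2B-NS3, pH 8.0 Tris buffer, titrated compounds, 15 min preincubation and 15 min reaction with 1.5 microM Rhod110 substrate at room temperature.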
SMILES,Potency,"activity change, negative = inhibition"
COc1ccc(CCC(=O)c2c(O)cc(O)cc2O[C@@H]2O[C@H](CO)[C@@H](O)[C@H](O)[C@H]2O)cc1,inactive,
C=C1CCC2C(C)(C(=O)O)CCCC2(C)C1CCC(C)CC(=O)O (configuration not stated),inactive,
C=C(C)C1Cc2cc(C(=O)OC3OC(CO)C(O)C(O)C3O)ccc2O1 (configuration not stated),inactive,
C[C@@H]1O[C@@H](O[C@H]2[C@H](O[C@H]3[C@H](O)[C@@H](C(=O)O)O[C@@H](O[C@H]4CC[C@@]5(C)C(CC[C@]6(C)C5CC[C@]57OC[C@@]8(CCC(C)(C)CC85)[C@H](O)C[C@]76C)C4(C)C)[C@@H]3O[C@@H]3O[C@H](CO)[C@@H](O[C@@H]4OC[C@@H](O)[C@H](O)[C@H]4O)[C@H](O)[C@H]3O)O[C@H](CO)[C@H](O)[C@@H]2O)[C@H](O)[C@H](O)[C@H]1O (some centres not stated),,-19.8% [at 10.7 µM] (inactive)
C[C@@H]1O[C@@H](O[C@H]2[C@H](O[C@H]3[C@H](O[C@H]4CC[C@@]5(C)C(CC[C@]6(C)C5CC=C5[C@@H]7CC(C)(C)C[C@@H](O)[C@]7(C)CC[C@]56C)[C@@]4(C)CO)O[C@H](C(=O)O)[C@@H](O)[C@@H]3O)OC[C@H](O)[C@@H]2O)[C@H](O)[C@H](O)[C@H]1O (some centres not stated),inactive,
COc1ccc(/C=C/C(=O)O[C@@H]2[C@@H](O)[C@H](C)O[C@@H](O[C@H]3[C@@H]4C=CO[C@@H](O[C@H]5O[C@@H](CO)[C@H](O)[C@@H](O)[C@@H]5O)[C@@H]4[C@@]4(CO)O[C@@H]34)[C@@H]2OC(C)=O)cc1,inactive,
C=C(C)C(=O)OC1CC2(C)OC(=CC2=O)C(=C)CC2OC(=O)C(COC)C12 (configuration not stated),inactive,

# Reference: PubChem BioAssay (NCATS)
